Nine molecules from PubChem BioAssay (NCI) can be followed below.

The structures appear in SMILES notation. About 83,000 compounds went through this panel and 20% of them were active in at least one assay; those are over-represented in the sample as a whole.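 48-hour exposure, single concentration, 96-well plates; percent growth endpoint where 0 means no net growth. Active: below 10.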 A number with no mark means an inactive call. Activity calls are given as the source filed them.

Test systems include SK-MEL-2 melanoma; SN12C renal; UO-31 renal; TK-10 renal; ACHN renal; CAKI-1 renal; A498 renal; CCRF-CEM leukemia; MOLT-4 leukemia; SR leukemia; RPMI-8226 leukemia; OVCAR-8 ovarian; OVCAR-5 ovarian; OVCAR-4 ovarian; SK-OV-3 ovarian; OVCAR-3 ovarian; HS 578T breast; NCI/ADR-RES ovarian; IGROV1 ovarian.
Common to all, as to assay: NCI-60 one-dose screen, 48 h (100 = growth as untreated, 0 = no growth, -100 = all killed)
Conditions in all cases: 10 µM unless noted

Regarding `CC(=O)Nc1ccc(C(=O)COc2ccc(/C=C3\CCc4ccccc4C3=O)cc2)cc1`, the growth with SK-MEL-2 melanoma is 77.8%; in the test with SN12C renal, 103%; in the test on UO-31 renal, 33.2%; with TK-10 renal, 112%; in the test on ACHN renal it was 103%; with CAKI-1 renal it was 94.8%. Also, the growth in the test with A498 renal was 66.3%; in the test with CCRF-CEM leukemia it was 89.4%; with MOLT-4 leukemia, 78.8%; in the test with SR leukemia, 84.4%; in the test with RPMI-8226 leukemia, 83.3%; in the test with OVCAR-8 ovarian it was 98.8%. Further, the growth in the test with OVCAR-5 ovarian was 101%; in the test on OVCAR-4 ovarian, 104%; in the test with SK-OV-3 ovarian it was 117%; in the test on OVCAR-3 ovarian it was 111%; in the test on HS 578T breast, 99%; in the test on NCI/ADR-RES ovarian, 96.2%.

For `FCc1ncc(-c2ccc(C(F)(F)F)cc2)c(NC2CCCCCC2)n1`, the growth is -40.8% [100 µM] (active) in the test with SK-MEL-2 melanoma; -30.3% [100 µM] (active) in the test with SN12C renal; 11.1% [100 µM] with UO-31 renal; 38% [100 µM] in the test with TK-10 renal; 8.81% [100 µM] (active) with ACHN renal; 0.556% [100 µM] (active) with CAKI-1 renal. Moreover, the growth was -19.4% [100 µM] (active) in the test with A498 renal; -20.3% [100 µM] (active) in the test with MOLT-4 leukemia; -18% [100 µM] (active) in the test with SR leukemia; 4.24% [100 µM] (active) in the test with RPMI-8226 leukemia; 15.8% [100 µM] in the test on OVCAR-8 ovarian; 32.7% [100 µM] in the test on OVCAR-5 ovarian. The growth in the test with OVCAR-4 ovarian is 27.2% [100 µM]; in the test on SK-OV-3 ovarian, 46.1% [100 µM]; with IGROV1 ovarian, 27.2% [100 µM]; in the test with OVCAR-3 ovarian, -85% [100 µM] (active); in the test with HS 578T breast, 41.4% [100 µM]; in the test on NCI/ADR-RES ovarian, 18.4% [100 µM].

As for `COc1ccc2c(c1)CC[C@@H]1[C@@H]2CC[C@]2(C)[C@@H](O)C(=O)C[C@@H]12`, the growth in the test with SK-MEL-2 melanoma was 107%; in the test with SN12C renal it was 96.1%; in the test with UO-31 renal it was 85.2%; with TK-10 renal, 109%; with ACHN renal, 94.9%; in the test with CAKI-1 renal, 97.4%. The growth was 95.7% with A498 renal; 91.8% in the test on CCRF-CEM leukemia; 90.8% in the test on MOLT-4 leukemia; 84.2% in the test on SR leukemia; 103% in the test with RPMI-8226 leukemia; 101% in the test on OVCAR-8 ovarian. Besides, the growth in the test on OVCAR-5 ovarian was 95.8%; in the test with OVCAR-4 ovarian, 107%; with SK-OV-3 ovarian it was 120%; in the test with IGROV1 ovarian, 115%; with HS 578T breast, 100%; with NCI/ADR-RES ovarian it was 105%.

In the case of `C=CCN(/C=C/CN(CC=C)CC=C)CC=C`, the growth with SK-MEL-2 melanoma is 115%; in the test with SN12C renal, 104%; with UO-31 renal, 90.1%; in the test on TK-10 renal, 96.9%; in the test with ACHN renal it was 93.2%; in the test with CAKI-1 renal, 69.7%. The growth with A498 renal was 91.8%; in the test on MOLT-4 leukemia, 96.4%; with SR leukemia it was 85.3%; in the test on RPMI-8226 leukemia, 95.8%; in the test with OVCAR-8 ovarian it was 95.8%; with OVCAR-5 ovarian, 104%. In addition, the growth is 91.7% with OVCAR-4 ovarian; 103% with SK-OV-3 ovarian; 96.3% in the test on IGROV1 ovarian; 105% in the test with OVCAR-3 ovarian; 109% in the test on HS 578T breast; 107% in the test with NCI/ADR-RES ovarian.

As for `COc1cc(OC)c2c(c1Cl)O[C@]1(C2=O)C(OCc2ccccc2)=CC(=O)C[C@H]1C`, the growth is 2.04% (active) with SK-MEL-2 melanoma; 13.3% with SN12C renal; 9% (active) in the test with UO-31 renal; 15.9% in the test on TK-10 renal; 6.86% (active) in the test with ACHN renal; 10.9% in the test with CAKI-1 renal. Moreover, the growth was -0.948% (active) with A498 renal; 10.4% in the test with CCRF-CEM leukemia; 14.1% in the test with MOLT-4 leukemia; 7.41% (active) in the test with SR leukemia; -4.76% (active) with RPMI-8226 leukemia; 17.2% in the test on OVCAR-5 ovarian. For the same molecule, the growth is 10.2% in the test on SK-OV-3 ovarian; 3.14% (active) in the test on IGROV1 ovarian; -23.5% (active) in the test with OVCAR-3 ovarian; 18.7% in the test with HS 578T breast; 7.55% (active) with NCI/ADR-RES ovarian.

Regarding `CCOC(=O)c1cc2oc(/C=C/c3cc(=O)c4cc(Cl)ccc4o3)cc2[nH]1`, the growth is 82.1% with SK-MEL-2 melanoma; 62.4% in the test with SN12C renal; 81.8% in the test with UO-31 renal; 113% in the test on TK-10 renal; 97.8% in the test with ACHN renal; 79% in the test with CAKI-1 renal. Besides, the growth in the test on A498 renal was 115%; with CCRF-CEM leukemia it was 105%; with MOLT-4 leukemia, 88.9%; in the test with SR leukemia, 87.9%; in the test on RPMI-8226 leukemia, 94.3%; with OVCAR-8 ovarian it was 105%. Moreover, the growth in the test on OVCAR-5 ovarian was 89.3%; with OVCAR-4 ovarian, 89.6%; in the test on SK-OV-3 ovarian, 98.5%; in the test with HS 578T breast it was 71.2%; in the test with NCI/ADR-RES ovarian, 93.6%.

As for `Cc1nn(-c2ccccc2)cc1/C=C1\SC(N2CCCCC2)=NC1=O`, the growth in the test on SK-MEL-2 melanoma was 94%; in the test on SN12C renal it was 93%; in the test on UO-31 renal it was 65.1%; in the test with TK-10 renal, 78.5%; with ACHN renal it was 74.7%; with CAKI-1 renal, 39.8%. In addition, the growth in the test with A498 renal was 71.3%; in the test on CCRF-CEM leukemia it was 43.6%; in the test on MOLT-4 leukemia it was 58.6%; in the test with SR leukemia, 8.09% (active); with OVCAR-8 ovarian it was 81.4%; in the test with OVCAR-5 ovarian, 103%. In addition, the growth was 119% with SK-OV-3 ovarian; 68.1% in the test on IGROV1 ovarian; 96.4% in the test on OVCAR-3 ovarian; 99.7% in the test on HS 578T breast; 89.7% in the test with NCI/ADR-RES ovarian.

As for `Cc1ccc(-c2c3c(N)c4c(nc3nc3c2c(C)nn3-c2ccccc2)CCC4)cc1`, the growth is 88.6% in the test on SK-MEL-2 melanoma; 94.1% with SN12C renal; 50.5% with UO-31 renal; 100% with TK-10 renal; 12% with ACHN renal; 99.2% in the test with CAKI-1 renal. Further, the growth in the test with A498 renal is 107%; with MOLT-4 leukemia, 60.9%; with SR leukemia it was 6.66% (active); in the test with RPMI-8226 leukemia, 85.6%; with OVCAR-8 ovarian it was 88%; in the test with OVCAR-5 ovarian, 94.7%. For the same molecule, the growth in the test on OVCAR-4 ovarian is 124%; with SK-OV-3 ovarian, 96.4%; in the test on IGROV1 ovarian it was 96.3%; in the test with OVCAR-3 ovarian, 102%; in the test with HS 578T breast, 87.9%; in the test on NCI/ADR-RES ovarian, 85.7%.

Turning to `Cc1cn(C(C=O)OC(C=O)CO)c(=O)[nH]c1=O` (centres undefined), the growth is 104% with SK-MEL-2 melanoma; 102% in the test with SN12C renal; 88.6% in the test with UO-31 renal; 103% with TK-10 renal; 107% with ACHN renal; 105% in the test with CAKI-1 renal. Besides, the growth with A498 renal is 111%; in the test with CCRF-CEM leukemia, 98.4%; in the test on MOLT-4 leukemia it was 104%; in the test with SR leukemia it was 93.9%; in the test with RPMI-8226 leukemia it was 107%; in the test with OVCAR-5 ovarian it was 111%. The growth in the test with OVCAR-4 ovarian is 96.9%; with SK-OV-3 ovarian it was 103%; in the test with IGROV1 ovarian, 102%; in the test on OVCAR-3 ovarian, 109%; in the test with HS 578T breast, 103%; in the test with NCI/ADR-RES ovarian, 107%.
